Growth inhibition data for nine compounds are collected here from PubChem BioAssay (NCI).

This is part of a sample that, as a whole, favours compounds with a hit. Of some 79,000 tested, about 15% had one in any assay. A number with no mark means an inactive call. Activity calls are given as the source filed them. Cut-off read from the data, not from the text of the source: active = growth inhibition above about 70%; inactive = the rest.

Test [1] is described as follows: NCI Yeast Anticancer Drug Screen. Data for the rad50 strain (AID 155).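 Note: 0% = growth of vehicle-only cultures of the same strain.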 Conditions: S. cerevisiae rad50 strain growth inhibition, stronger effect = higher value. The method in brief: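 Relative growth inhibition (compound vs vehicle) was measured in yeast with a defined repair-gene alteration.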
Test [2] can be described thus: NCI Yeast Anticancer Drug Screen. Data for the mec2-1 strain (AID 157). Conditions: S. cerevisiae mec2-1 strain, stronger effect = higher value. The method in brief: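 Each compound was tested on mec2-1 yeast, a strain altered in DNA damage repair or cell cycle control. Growth inhibition is reported relative to vehicle.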
The nature of test [3]: NCI Yeast Anticancer Drug Screen. Data for the sgs1 mgt1 strain (AID 161).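 Note: 0% = growth of cultures given vehicle only.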 Conditions: S. cerevisiae sgs1 mgt1 strain, stronger effect = higher value. The method, boiled down:
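Inhibition of yeast growth, normalised to vehicle-treated controls, is reported for a strain bearing genetic alterations in DNA damage repair.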

Test [4] is described as follows: NCI Yeast Anticancer Drug Screen. Data for the cln2 rad14 strain (AID 165).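 Note: 0% = growth equal to vehicle treated cultures.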 The note with it: S. cerevisiae cln2 rad14 strain, stronger effect = higher value. The method in brief: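 Test compounds were added to cln2 rad14 yeast cultures; inhibition of growth was then determined by comparison with vehicle treatment.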
The nature of test [5]: NCI Yeast Anticancer Drug Screen. Data for the bub3 strain (AID 167). Conditions: S. cerevisiae bub3 mutant strain, stronger effect = higher value. The method, boiled down:
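Screening used yeast with an engineered genetic alteration affecting cell cycle control. Compound-exposed cultures were compared with vehicle cultures, and reduced growth was taken as inhibition.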

Test [6] is described as follows: NCI Yeast Anticancer Drug Screen. Data for the mlh1 rad18 strain (AID 175). Conditions: S. cerevisiae mlh1 rad18 strain growth inhibition, stronger effect = higher value. The method in brief:
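Inhibition values reflect reduced growth of mutant yeast versus vehicle-treated controls following compound exposure; the mutations affect DNA damage repair.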

Where [7] appears, read: at 5.0 µM (retest, dose inferred, filed as 0.5).
Where [8] appears, read: at 50.0 µM (retest, dose inferred, filed as 5.0).

Consider `CC[N](CC)[Ge]([CH2]C)[CH2]C.CC[N](CC)[Ge]([CH2]C)[CH2]C`, for which the growth inhibition is 34% in test [1] (setting [7]); 98% (active) in test [1] (setting [8]); 57% in test [1] (at 50.0 µM); 21% in test [2] (setting [7]); 98% (active) in test [2] (setting [8]); 76.9% (active) in test [2] (at 50.0 µM). Besides, the growth inhibition is 56% in test [3] (setting [7]); 99% (active) in test [3] (setting [8]); 56.4% in test [3] (at 50.0 µM); 48% in test [4] (setting [7]); 98% (active) in test [4] (setting [8]); 37.1% in test [4] (at 50.0 µM). The growth inhibition is 59% in test [5] (setting [7]); 99% (active) in test [5] (setting [8]); 75% (active) in test [5] (at 50.0 µM); 27% in test [6] (setting [7]); 97% (active) in test [6] (setting [8]); 77.7% (active) in test [6] (at 50.0 µM).
For `CCC[N+]1=C(/C=C/c2ccc3cccnc3c2O)C(C)(C)c2ccccc21`, the growth inhibition in test [1] (setting [7]) was 0%; in test [1] (setting [8]), 98% (active); in test [1] (at 50.0 µM) it was 98.8% (active); in test [2] (setting [7]), 0%; in test [2] (setting [8]) it was 98% (active); in test [2] (at 50.0 µM) it was 99% (active). Moreover, the growth inhibition in test [3] (setting [7]) is 10%; in test [3] (setting [8]), 98% (active); in test [3] (at 50.0 µM), 54%; in test [4] (setting [7]), -15%; in test [4] (setting [8]) it was 98% (active); in test [4] (at 50.0 µM), 98.9% (active). The growth inhibition in test [5] (setting [7]) is 4%; in test [5] (setting [8]), 98% (active); in test [5] (at 50.0 µM) it was 98.8% (active); in test [6] (setting [7]), 25%; in test [6] (setting [8]) it was 98% (active); in test [6] (at 50.0 µM) it was 97.8% (active).
Consider `Oc1ccc(C(=C(Br)c2ccccc2)c2ccc(O)cc2)cc1`, for which the growth inhibition in test [1] (setting [7]) was 98% (active); in test [1] (setting [8]) it was 98% (active); in test [1] (at 50.0 µM), 87.7% (active); in test [2] (setting [7]), 99% (active); in test [2] (setting [8]) it was 99% (active); in test [2] (at 50.0 µM) it was 91.5% (active). Also, the growth inhibition in test [3] (setting [7]) was 99% (active); in test [3] (setting [8]) it was 99% (active); in test [3] (at 50.0 µM) it was 85.1% (active); in test [4] (setting [7]), 99% (active); in test [4] (setting [8]), 99% (active); in test [4] (at 50.0 µM), 89.5% (active). In addition, the growth inhibition is 99% (active) in test [5] (setting [7]); 99% (active) in test [5] (setting [8]); 89.3% (active) in test [5] (at 50.0 µM); 99% (active) in test [6] (setting [7]); 99% (active) in test [6] (setting [8]); 85.3% (active) in test [6] (at 50.0 µM).
Regarding `C=C1CC(Cn2cc(Br)c(=O)[nH]c2=O)(c2ccc(Br)cc2)OC1=O` (configuration not stated), the growth inhibition was 14% in test [1] (setting [7]); 98% (active) in test [1] (setting [8]); 97.8% (active) in test [1] (at 50.0 µM); 30% in test [2] (setting [7]); 98% (active) in test [2] (setting [8]); 98.7% (active) in test [2] (at 50.0 µM). The growth inhibition in test [3] (setting [7]) was 29%; in test [3] (setting [8]), 98% (active); in test [3] (at 50.0 µM) it was 97.8% (active); in test [4] (setting [7]), 19%; in test [4] (setting [8]) it was 90% (active); in test [4] (at 50.0 µM) it was 97.2% (active). Further, the growth inhibition was 4% in test [5] (setting [7]); 97% (active) in test [5] (setting [8]); 97.2% (active) in test [5] (at 50.0 µM); 40% in test [6] (setting [7]); 99% (active) in test [6] (setting [8]); 98.7% (active) in test [6] (at 50.0 µM).
As to `Nc1nc(N)c2nc(Sc3ccc(F)cc3)c(N)nc2n1`, the growth inhibition in test [1] (setting [7]) is -2%; in test [1] (setting [8]), 37%; in test [1] (at 50.0 µM) it was 42.7%; in test [2] (setting [7]), -1%; in test [2] (setting [8]), -4%; in test [2] (at 50.0 µM) it was 39.2%. Moreover, the growth inhibition in test [3] (setting [7]) was -1%; in test [3] (setting [8]), 40%; in test [3] (at 50.0 µM), 51.6%; in test [4] (setting [7]), 2%; in test [4] (setting [8]) it was 24%; in test [4] (at 50.0 µM) it was 10.3%. Further, the growth inhibition in test [5] (setting [7]) was -1%; in test [5] (setting [8]) it was 26%; in test [5] (at 50.0 µM) it was 40.9%; in test [6] (setting [7]), 0%; in test [6] (setting [8]) it was 58%; in test [6] (at 50.0 µM), 75.1% (active).
Take `N#C/C(=C\NC(=S)Nc1cc(Cl)ccc1Cl)c1nc2ccccc2s1`: the growth inhibition is 21% in test [1] (setting [7]); 25% in test [1] (setting [8]); 34.2% in test [1] (at 50.0 µM); 7% in test [2] (setting [7]); 21% in test [2] (setting [8]); 15.1% in test [2] (at 50.0 µM). The growth inhibition is 2% in test [3] (setting [7]); 4% in test [3] (setting [8]); 10.1% in test [3] (at 50.0 µM); 20% in test [4] (setting [7]); 29% in test [4] (setting [8]); 39.6% in test [4] (at 50.0 µM). In addition, the growth inhibition in test [5] (setting [7]) was 7%; in test [5] (setting [8]), 19%; in test [5] (at 50.0 µM) it was 37.4%; in test [6] (setting [7]), 21%; in test [6] (setting [8]), 12%; in test [6] (at 50.0 µM), 27.1%.
Turning to `O=C(O)c1c([N+](=O)[O-])cc(C(F)(F)F)cc1[N+](=O)[O-]`, the growth inhibition in test [1] (setting [7]) was -20%; in test [1] (setting [8]), 6%; in test [1] (at 50.0 µM) it was -1.7%; in test [2] (setting [7]), 0%; in test [2] (setting [8]), 13%; in test [2] (at 50.0 µM), 4.3%. In addition, the growth inhibition in test [3] (setting [7]) was 1%; in test [3] (setting [8]), 11%; in test [3] (at 50.0 µM), 14.9%; in test [4] (setting [7]), 9%; in test [4] (setting [8]), 43%; in test [4] (at 50.0 µM), -29.6%. Besides, the growth inhibition was 1% in test [5] (setting [7]); 10% in test [5] (setting [8]); -3.55% in test [5] (at 50.0 µM); 43% in test [6] (setting [7]); 9% in test [6] (setting [8]); 29% in test [6] (at 50.0 µM).
`COCCn1cc(F)c(=O)[nH]c1=O`: the growth inhibition in test [1] (setting [7]) was 15%; in test [1] (setting [8]) it was 16%; in test [1] (at 50.0 µM) it was -8.7%; in test [2] (setting [7]) it was 0%; in test [2] (setting [8]), 2%; in test [2] (at 50.0 µM), -2.25%. Moreover, the growth inhibition in test [3] (setting [7]) was 3%; in test [3] (setting [8]) it was 47%; in test [3] (at 50.0 µM) it was 33.2%; in test [4] (setting [7]), 6%; in test [4] (setting [8]), 8%; in test [4] (at 50.0 µM), 46.3%. Also, the growth inhibition in test [5] (setting [7]) was 8%; in test [5] (setting [8]) it was 5%; in test [5] (at 50.0 µM), -20.6%; in test [6] (setting [7]), 9%; in test [6] (setting [8]), 20%; in test [6] (at 50.0 µM), -5.45%.
As for `CN(C)C(=S)S(=O)(=O)CCCCS(=O)(=O)C(=S)N(C)C`, the growth inhibition was -1% in test [1] (setting [7]); 3% in test [1] (setting [8]); 86.3% (active) in test [1] (at 50.0 µM); 3% in test [2] (setting [7]); 8% in test [2] (setting [8]); 32.1% in test [2] (at 50.0 µM). Also, the growth inhibition in test [3] (setting [7]) is 2%; in test [3] (setting [8]), 11%; in test [3] (at 50.0 µM), 92.3% (active); in test [4] (setting [7]), -6%; in test [4] (setting [8]), -1%; in test [4] (at 50.0 µM) it was 9%. The growth inhibition in test [5] (setting [7]) was -2%; in test [5] (setting [8]), 0%; in test [5] (at 50.0 µM) it was 20.9%; in test [6] (setting [7]), -3%; in test [6] (setting [8]), 7%; in test [6] (at 50.0 µM), 81.8% (active).
